Results as given in the supplement of paper PMC6555819.

Legend:
Assay in all cases: PBM binding z-score (relative to random genomic background probes); higher = stronger binding; sequences stand for … in GC…GCGATTGACAGCGTAGAATGAAGG
[1] = test system: RARb homodimer (NR concentration 270 nM)
In short: (§1)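 Custom Agilent 4×180K protein-binding microarrays carried double-stranded probes. Their 34-nt variable regions held direct-repeat seeds, single-nucleotide variants, half-site ablations and random human genomic background sequences. Arrays were incubated 1 h with ligand-free nuclear receptor dimers in PBS pH 7.4, 2% milk, 0.02% Triton X-100, 1 mM DTT, 0.2 mg/mL BSA and 0.4 mg/ml salmon testes DNA. Antibodies against each partner (one per run) detected binding, and scanned fluorescence was regression-normalized. Binding z-scores use random background probes as reference.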

[2] = test system: RARg:RXRa (NR concentration 270 nM, RXRa partner concentration 90 nM)
In short: as §1

[3] = test system: RARg homodimer (NR concentration 270 nM)
In short: as §1

[4] = test system: RXRa DBDmut IVT, anti-RXR (DBD mutation: RXRa K156A/R161A, NR concentration 90 nM)
In short: as §1

[5] = test system: RXRa homodimer (NR concentration 180 nM)
In short: as §1

[6] = test system: THRa:RXRa (NR concentration 90 nM, RXRa partner concentration 90 nM)
In short: as §1

[7] = test system: THRa homodimer (NR concentration 90 nM)
In short: as §1

[8] = test system: VDR homodimer (NR concentration 270 nM)
In short: as §1

| Sequence | PBM binding z-score [1] | PBM binding z-score [2] | PBM binding z-score [3] | PBM binding z-score [4] | PBM binding z-score [5] | PBM binding z-score [6] | PBM binding z-score [7] | PBM binding z-score [8] |
| --- | --- | --- | --- | --- | --- | --- | --- | --- |
| AGAACGAGGGCAATGAGGTGATAGCACGGGTGGC | 1.58 | 1.49 | 1.52 | 1.37 | 1.04 | 2.46 | 0.988 | 1.57 |
| ATCTCTAGGTAAAGTTAAGTGAAAGATCGATAGA | -0.142 | 0.48 | 0.546 | 0.204 | 0.171 | 0.478 | -0.14 | 0.368 |
| CCTTACGGGTCAAGGTTAAAGCACGGGTGGTACG | 3.57 | 5.08 | 4.78 | 0.827 | 5.39 | 3.06 | 1.01 | 1.43 |
| CCTACTGGGCCAAAAAGGTCATGGATGCCGATAA | 1.31 | 5 | 4.57 | 0.231 | 5.58 | 3.41 | 1.05 | 1.81 |
| TTACCAAGGTGAAAGGTCGTTGGTGCACGCCTTG | 2.87 | 4.49 | 1.81 | 0.82 | 6.07 | 3.48 | 0.937 | 1.86 |
| TATTGTAGATCAATAGAGGTTAAGAAAGTGCGCT | 1.44 | 1.05 | 0.855 | -0.302 | 1.36 | 2.32 | -0.234 | 0.323 |
| CCGACTGGGGCATACGGTTACCATAAGCCAGCCC | 0.117 | 0.0936 | 0.374 | -0.766 | 0.369 | -0.473 | -0.389 | -0.653 |
